S2 tox = viability counter-screen for ATXN expression inhibitors | Potency, µM (doses to about 56.7 µM), hits mostly cytotoxic | S2 cells (HEK-293 line with an ATXN2-luciferase reporter) viability, CellTiter-Fluor protease fluorescence, 24 h | 0.49% of 400,000 active | AID 651635; note: nearly all actives have a fitted effect of over 40% in size
TGFb SMAD3 inh = blocks TGF-b signaling | 1.2% of 410,000 active | AID 588855 | Potency, µM (top dose mostly 46.1 µM), most hits filed as inhibitors | HepG2 CAGA-GFP TGF-b/SMAD3 reporter, GFP fluorescence, 18 h; TGF-beta stimulated, 500 pg/mL final; note: nearly all actives have a fitted effect of over 65% in size
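GFP signal (ex488/em500-530) from TGF-beta-stimulated HEPG2 CAGA-GFP cells, 500 pg/mL final, 18 h at 37 degrees C in DMEM plus 1% FBS, normalized to unstimulated and DMSO-stimulated controls.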
Six1-Eya2 inh = inhibitors of human Six1/Eya2 interaction; activity change, % (test concentration not listed); 0.56% of 360,000 active; AlphaScreen GST-Six1/His-Eya2 binding, biochemical; stronger effect = lower value; AID 651725; Q15475+O00167; in the data active = activity change below about -65%; inconclusive = mostly about -30% to -63%
Target sequence (O00167 whole entry, looked up): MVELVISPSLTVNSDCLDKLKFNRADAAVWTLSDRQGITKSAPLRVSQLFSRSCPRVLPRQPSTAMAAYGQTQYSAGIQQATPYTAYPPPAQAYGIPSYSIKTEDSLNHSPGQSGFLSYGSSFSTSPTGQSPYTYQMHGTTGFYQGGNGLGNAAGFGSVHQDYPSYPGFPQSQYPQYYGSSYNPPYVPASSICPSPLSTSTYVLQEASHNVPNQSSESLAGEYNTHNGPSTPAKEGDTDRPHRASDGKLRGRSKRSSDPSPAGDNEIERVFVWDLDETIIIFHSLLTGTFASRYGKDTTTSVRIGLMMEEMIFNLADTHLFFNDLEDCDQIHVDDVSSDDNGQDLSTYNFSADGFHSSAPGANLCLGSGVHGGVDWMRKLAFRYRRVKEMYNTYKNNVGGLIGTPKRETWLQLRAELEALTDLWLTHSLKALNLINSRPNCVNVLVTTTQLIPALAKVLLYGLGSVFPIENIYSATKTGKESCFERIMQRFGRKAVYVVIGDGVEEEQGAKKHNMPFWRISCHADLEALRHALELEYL
Target sequence (Q15475 whole entry, looked up): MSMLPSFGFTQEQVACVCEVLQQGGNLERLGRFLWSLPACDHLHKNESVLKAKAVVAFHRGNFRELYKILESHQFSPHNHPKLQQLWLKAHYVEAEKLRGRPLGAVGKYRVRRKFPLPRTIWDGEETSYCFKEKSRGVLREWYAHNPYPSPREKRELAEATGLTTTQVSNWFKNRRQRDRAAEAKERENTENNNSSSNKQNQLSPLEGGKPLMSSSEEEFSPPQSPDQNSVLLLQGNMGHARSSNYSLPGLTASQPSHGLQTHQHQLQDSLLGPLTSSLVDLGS
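Homogeneous AlphaScreen proximity assay pairing GST-Six1 with His-tagged Eya2 (added as 5X mix: 250 nM and 500 nM) in 50 mM Tris pH 8.0, 300 mM NaCl, 1 mM TCEP. Glutathione donor and nickel acceptor beads; 1 h, 37 °C, dark.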
CtBP-E1A inh = CtBP/E1A binding inhibition | 0.49% of 340,000 active | AlphaScreen GST-E1A/His-CtBP binding, 1536-well; stronger effect = lower value | activity change, % (no concentration beside the values); in the data active = activity change below about -65%; inconclusive = mostly about -30% to -63%
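GST-E1A and His-tagged CtBP (125 nM each as 5X stock) were preincubated with pin-transferred compound for 2 h at 37 °C in the dark, then glutathione donor and nickel acceptor beads were added for 1 h before AlphaScreen reading.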
ATXN2 expr inh = inhibitors of ATXN2 expression | HEK-293 ATXN2-luciferase reporter, luminescence, 24 h | Potency, µM (titrated, usually from 57 µM), actives largely listed as inhibitors | 0.72% of 360,000 active; note: nearly all actives have a fitted effect of over 55% in size
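qHTS (up to 57 uM final) was run with 24 h compound exposure of reporter cells at 37 °C. Each well was multiplexed: SteadyGlo luminescence measured ATXN2-luciferase expression after a fluorogenic Gly-Phe-AFC viability readout (25 uM final).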
HepG2 tox = kills HepG2 cells in TGF-b inhibitor counter-screen. HepG2 CAGA-GFP viability, ATP luminescence, 18 h. Potency, µM (highest dose often 46.1 µM), most hits filed as cytotoxic. 0.76% of 410,000 active
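HepG2 CAGA-GFP cells (1000/well, DMEM with 1% FBS) received compound, then TGF-beta at 500 pg/mL final, and were incubated 18 hours at 37 degrees C. Viability was read by CellTiter-Glo luminescence. Media-only wells were set as complete cell-killing and DMSO as no toxicity.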
A number is an active result. An excerpt weighted towards active compounds, which were near 2.8% of everything screened. Unless noted, calls come from the whole dose curve; as a rule, active = well fitted curve in the direction sought with a large enough effect; inconclusive = small, poorly fitted or top-dose-only effect, or another doubt; inactive = no such curve, though single readings can be large; an effect the other way counts as inactive or inconclusive.

What do the screens show for `COc1ccccc1C(NC(=O)C1CCN(CCOc2ccc(Cl)cc2Cl)CC1)c1ccccn1` (configuration not stated)?
S2 tox: 20µM; TGFb SMAD3 inh: inconclusive; Six1-Eya2 inh: inactive; CtBP-E1A inh: inactive; ATXN2 expr inh: 32µM; HepG2 tox: 13µM

How did COC(=O)c1ccc2c(c1)C(C)(C)C(/C=C/c1ccccc1O)=[N+]2C do in these assays?
S2 tox: 7.94µM; TGFb SMAD3 inh: inconclusive; Six1-Eya2 inh: inactive; CtBP-E1A inh: inactive; ATXN2 expr inh: 3.55µM; HepG2 tox: 6.31µM

What do the screens show for `COc1ccc(-c2csc(C(O)c3ccc(F)cc3)n2)cc1OC` (configuration not stated)?
S2 tox: inactive; TGFb SMAD3 inh: inactive; Six1-Eya2 inh: inactive; CtBP-E1A inh: inactive; ATXN2 expr inh: inactive; HepG2 tox: inactive

What do the screens show for `O=C(CNC(=O)c1ccc(F)cc1)N/N=C/c1cc(Br)ccc1OC(=O)/C=C/c1ccco1`?
S2 tox: inconclusive; TGFb SMAD3 inh: inconclusive; Six1-Eya2 inh: inactive; CtBP-E1A inh: inconclusive; ATXN2 expr inh: 8.91µM; HepG2 tox: inactive

What do the screens show for `COc1cccc(C2Nc3ccccc3C(=O)N2Cc2ccccc2)c1` (configuration not stated)?
S2 tox: inactive; TGFb SMAD3 inh: inactive; Six1-Eya2 inh: inactive; HepG2 tox: inactive

Results for C=CC(=O)Nc1cccc(N(C)c2ccnc(Nc3ccc(N4CCN(C)CC4)cc3)n2)c1 ?
S2 tox: 15.8µM; TGFb SMAD3 inh: 5.01µM; Six1-Eya2 inh: inactive; CtBP-E1A inh: inconclusive; ATXN2 expr inh: inconclusive; HepG2 tox: inactive

Results for Cc1ccc(C)c(NC(=S)N(CCN(C)C)C(C)c2ccccn2)c1 (configuration not stated) ?
S2 tox: inactive; TGFb SMAD3 inh: inactive; Six1-Eya2 inh: -70.3; CtBP-E1A inh: -65.3; ATXN2 expr inh: inactive; HepG2 tox: inactive

How did CN1N=C(C(N)=O)CCC1=O do in these assays?
S2 tox: inactive; ATXN2 expr inh: inactive

Results for C#CC(=O)N(c1cccc(OC)c1)C(C(=O)NC1CCCC1)c1cccs1 (configuration not stated) ?
S2 tox: 1.6µM; TGFb SMAD3 inh: 22µM; Six1-Eya2 inh: inactive; CtBP-E1A inh: inactive; ATXN2 expr inh: 1.6µM; HepG2 tox: 8.9µM

How did COc1ccc(S(=O)(=O)c2cc3cc(C(C)(C)C)cc(O)c3oc2=O)cc1 do in these assays?
S2 tox: inconclusive; TGFb SMAD3 inh: inconclusive; ATXN2 expr inh: inconclusive; HepG2 tox: inactive

How did O=C(N/N=C/c1cc(Cl)cc(Cl)c1O)c1ccncc1 do in these assays?
S2 tox: inactive; TGFb SMAD3 inh: inconclusive; Six1-Eya2 inh: -92; HepG2 tox: inactive

How did Cc1ccc(NC(=O)NC2CC(=O)N(c3ccc4c(c3)OCCO4)C2)cc1 (configuration not stated) do in these assays?
S2 tox: inactive; TGFb SMAD3 inh: inactive; Six1-Eya2 inh: inactive; CtBP-E1A inh: inactive; ATXN2 expr inh: inactive; HepG2 tox: inactive

How did O=C(COc1ccc(Cl)cc1Cl)Nc1ccccn1 do in these assays?
S2 tox: inactive; TGFb SMAD3 inh: inactive; Six1-Eya2 inh: inactive; CtBP-E1A inh: inactive; ATXN2 expr inh: 2.82µM; HepG2 tox: inactive

Results for CC(=O)Nc1ccc(N=Cc2c(O)c3ccccc3oc2=O)cc1 ?
S2 tox: inactive; TGFb SMAD3 inh: inactive; Six1-Eya2 inh: inactive; CtBP-E1A inh: inactive; ATXN2 expr inh: inactive; HepG2 tox: inactive

What do the screens show for `COc1ccc(C2C=C3CNS(=O)(=O)C3CC2OC(=O)c2cccs2)cc1` (configuration not stated)?
TGFb SMAD3 inh: inconclusive; HepG2 tox: inactive

What do the screens show for `CCOc1ccc(S(=O)(=O)Nc2cc(SCC(=O)O)c(O)c3ccccc23)cc1`?
S2 tox: inconclusive; TGFb SMAD3 inh: 5.01µM; Six1-Eya2 inh: inactive; HepG2 tox: 12.6µM

What do the screens show for `Cn1c(CNc2ccc(C(=N)N)cc2)nc2cc(C(=O)N(CCC(=O)O)c3ccccn3)ccc21`?
ATXN2 expr inh: inactive

How did CNCCOc1ccccc1C(C)(C)C do in these assays?
S2 tox: inactive; TGFb SMAD3 inh: inactive; Six1-Eya2 inh: inactive; CtBP-E1A inh: inactive; ATXN2 expr inh: inactive; HepG2 tox: inactive

Results for Cc1ncc(-c2ccnc(Nc3ccc(S(C)(=O)=O)cc3)n2)n1C(C)C ?
ATXN2 expr inh: 3.4µM

Results for COc1c(C)cnc(Cn2cnc3c(Cl)nc(N)nc32)c1C ?
ATXN2 expr inh: 0.19µM

What do the screens show for `O=C(NNC(=O)c1cccnc1SCc1cccc([N+](=O)[O-])c1)c1ccccn1`?
S2 tox: inactive; TGFb SMAD3 inh: inconclusive; Six1-Eya2 inh: inactive; CtBP-E1A inh: inconclusive; ATXN2 expr inh: 7.9µM; HepG2 tox: inactive

Results for Cc1cnc(-n2ncc(C(=O)NCC(C)(C)N3CCOCC3)c2C)nc1-c1cccs1 ?
S2 tox: inactive

How did CC1(C)OC(=O)CC1C(=O)NCc1ccccc1 (configuration not stated) do in these assays?
S2 tox: inactive; TGFb SMAD3 inh: inactive; Six1-Eya2 inh: inactive; CtBP-E1A inh: inactive; ATXN2 expr inh: inactive; HepG2 tox: inactive

What do the screens show for `Nc1cc(N)cc(N)c1`?
TGFb SMAD3 inh: inactive; HepG2 tox: inactive

Results for O=Nc1c(O)n(Cc2ccc(Cl)c(Cl)c2)c2ccccc12 ?
S2 tox: inconclusive; TGFb SMAD3 inh: inactive; Six1-Eya2 inh: inactive; CtBP-E1A inh: inactive; ATXN2 expr inh: inconclusive; HepG2 tox: 12.6µM

Results for COc1cc(=O)n2c(c1C(=O)N1CCc3ccccc3C1)CCN(Cc1ccc(CO)o1)CC2 ?
S2 tox: inactive

How did CCN(CC)CCNC(=O)c1ccc2c(=O)n3nc(Nc4ccccc4)sc3nc2c1 do in these assays?
TGFb SMAD3 inh: inactive; HepG2 tox: inactive

What do the screens show for `Cc1ccc(Cn2c(=O)n(Cc3ccccc3Cl)c(=O)c3cccnc32)cc1`?
S2 tox: inactive; TGFb SMAD3 inh: inactive; ATXN2 expr inh: inactive; HepG2 tox: inactive

How did O=C(Nn1cc(C(=O)Nc2ccccc2F)c2ccccc2c1=O)c1cnccn1 do in these assays?
S2 tox: inconclusive; TGFb SMAD3 inh: inactive; Six1-Eya2 inh: -78.0; CtBP-E1A inh: inconclusive; ATXN2 expr inh: inconclusive; HepG2 tox: inactive

Assay outcomes from PubChem.
